According to PubChem BioAssay:
Inconclusive results are not listed. Calls of active or inactive are those of the source.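 The calls were made as follows, unless noted: active = percent response above 42, roughly 3 SD of non-fluorescent test compounds; inactive = the rest.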 Peptide text beside a SMILES is read from it.

What was measured:
[1] = yeast TOR pathway RPL19A-GFP modulators, primary screen, cell-based, S. cerevisiae, multiplex flow cytometry (AID 1862; in the data active = percent of DMSO control GFP below about 86%;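 also: lower values mimic rapamycin by blocking the RPL19A rise seen in DMSO cells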); settings: S. cerevisiae RPL19A-GFP strain, flow cytometry fluorescence, 3 h; at 10 µM; stronger effect = lower value
[2] = modulators of MEP2-GFP levels in yeast, primary screen, S. cerevisiae, multiplex flow cytometry (AID 1867;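 active = GFP response, as percent of the DMSO control, above the screen-wide mean plus 3 SD, about 139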;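 also: median GFP channel fluorescence of barcode-gated MEP2-GFP cells measured by flow cytometry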); settings: S. cerevisiae MEP2-GFP strain, 3 h, at 10 µM, stronger effect = higher value, 100% means same as DMSO wells
[3] = modulators of CIT2-GFP expression in yeast, primary screen, S. cerevisiae, GFP fusion, multiplex flow cytometry (AID 1870;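 active = percent response above a set limit, the screen-wide mean plus 3 SD, cut at about 130% in these data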;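 also: barcoded CIT2-GFP strain pooled with four other GFP strains with rapamycin as positive control; median GFP fluorescence per well over plate mean of DMSO wells so 100% = DMSO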); settings: 3 h, at 10 µM, stronger effect = higher value
[4] = modulators of LAP4-GFP expression in yeast, primary screen, S. cerevisiae, multiplex flow cytometry (AID 1873;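 active = GFP signal, as percent of the solvent control, above the screen mean plus 3 SD, about 149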); settings: 3 h, at 10 µM, stronger effect = higher value
[5] = modulators of AGP1-GFP expression in yeast TOR pathway, primary screen, cell-based, multiplex flow cytometry, S. cerevisiae (AID 1887;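 active = GFP signal above the screen-wide mean plus 3 SD, that is over about 124.5% of the solvent control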;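 also: AGP1-GFP fusion strain of S. cerevisiae within a five-strain barcoded multiplex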); settings: 3 h, at 10 µM, stronger effect = higher value
[6] = inhibitors of CD8+ T cell-vesicle binding, pilot screen, LFA-1/ICAM-1 modulator project, MLPCN validation set, flow cytometry (AID 2523;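 active = response below a set limit, under 55% cells CD8-positive and vesicle-bound, and CD8 cells' 90th-percentile brightness under 279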;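 as to vesicle binding response: mean PE anti-B7-1 fluorescence of CD8+ cells relative to row control; 100% = QL9-loaded vesicles with DMSO vehicle in the same plate row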); settings: 2C mouse CD8+ T cells, at 7 µM, stronger effect = lower value; double positive events: measured here: CD8+/vesicle+ event percentage
[7] = biological target: Integrin beta-1 (Homo sapiens) + Integrin alpha-4 (Homo sapiens) (UniProt P13612+P05556); assay: inhibition of HUTS-21 binding to VLA-4, pilot screen, VLA-4 allosteric modulator project, U937 cells, HUTS-21 mAb, flow cytometry, validation set (AID 2674;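 active = inhibition above 50%, about 3 SD of the validation set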;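 also: antibody binding induced by the VLA-4 ligand LDV present at three times its Kd; 0% = LDV ligand with antibody and no compound and 100% = antibody without LDV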); settings: HUTS-21 LIBS mAb binding, at 6.7 µM, stronger effect = higher value, binding induced by LDV ligand
Integrin beta-1 (Homo sapiens) + Integrin alpha-4 (Homo sapiens), sequence (P05556 whole entry, looked up): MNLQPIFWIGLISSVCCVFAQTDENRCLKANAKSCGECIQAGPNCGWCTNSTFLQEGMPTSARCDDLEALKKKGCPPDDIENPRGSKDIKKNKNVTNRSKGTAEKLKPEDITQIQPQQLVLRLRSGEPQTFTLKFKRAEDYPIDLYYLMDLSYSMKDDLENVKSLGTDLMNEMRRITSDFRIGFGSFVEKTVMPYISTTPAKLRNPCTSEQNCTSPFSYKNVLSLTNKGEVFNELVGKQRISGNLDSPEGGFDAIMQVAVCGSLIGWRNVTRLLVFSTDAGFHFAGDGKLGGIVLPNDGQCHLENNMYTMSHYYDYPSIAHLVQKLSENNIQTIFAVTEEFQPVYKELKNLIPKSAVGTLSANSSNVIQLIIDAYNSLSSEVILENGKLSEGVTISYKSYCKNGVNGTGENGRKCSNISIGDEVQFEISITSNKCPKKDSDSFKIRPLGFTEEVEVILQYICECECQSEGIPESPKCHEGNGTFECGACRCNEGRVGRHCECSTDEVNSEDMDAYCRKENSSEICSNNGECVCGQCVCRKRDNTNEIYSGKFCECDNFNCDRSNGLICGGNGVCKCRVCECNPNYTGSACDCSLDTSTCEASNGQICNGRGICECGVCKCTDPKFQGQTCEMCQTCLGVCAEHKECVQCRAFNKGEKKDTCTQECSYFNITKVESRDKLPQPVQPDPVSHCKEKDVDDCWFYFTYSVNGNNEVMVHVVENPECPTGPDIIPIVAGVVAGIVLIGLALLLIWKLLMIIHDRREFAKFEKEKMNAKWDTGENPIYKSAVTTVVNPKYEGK
Integrin beta-1 (Homo sapiens) + Integrin alpha-4 (Homo sapiens), sequence (P13612 whole entry, looked up): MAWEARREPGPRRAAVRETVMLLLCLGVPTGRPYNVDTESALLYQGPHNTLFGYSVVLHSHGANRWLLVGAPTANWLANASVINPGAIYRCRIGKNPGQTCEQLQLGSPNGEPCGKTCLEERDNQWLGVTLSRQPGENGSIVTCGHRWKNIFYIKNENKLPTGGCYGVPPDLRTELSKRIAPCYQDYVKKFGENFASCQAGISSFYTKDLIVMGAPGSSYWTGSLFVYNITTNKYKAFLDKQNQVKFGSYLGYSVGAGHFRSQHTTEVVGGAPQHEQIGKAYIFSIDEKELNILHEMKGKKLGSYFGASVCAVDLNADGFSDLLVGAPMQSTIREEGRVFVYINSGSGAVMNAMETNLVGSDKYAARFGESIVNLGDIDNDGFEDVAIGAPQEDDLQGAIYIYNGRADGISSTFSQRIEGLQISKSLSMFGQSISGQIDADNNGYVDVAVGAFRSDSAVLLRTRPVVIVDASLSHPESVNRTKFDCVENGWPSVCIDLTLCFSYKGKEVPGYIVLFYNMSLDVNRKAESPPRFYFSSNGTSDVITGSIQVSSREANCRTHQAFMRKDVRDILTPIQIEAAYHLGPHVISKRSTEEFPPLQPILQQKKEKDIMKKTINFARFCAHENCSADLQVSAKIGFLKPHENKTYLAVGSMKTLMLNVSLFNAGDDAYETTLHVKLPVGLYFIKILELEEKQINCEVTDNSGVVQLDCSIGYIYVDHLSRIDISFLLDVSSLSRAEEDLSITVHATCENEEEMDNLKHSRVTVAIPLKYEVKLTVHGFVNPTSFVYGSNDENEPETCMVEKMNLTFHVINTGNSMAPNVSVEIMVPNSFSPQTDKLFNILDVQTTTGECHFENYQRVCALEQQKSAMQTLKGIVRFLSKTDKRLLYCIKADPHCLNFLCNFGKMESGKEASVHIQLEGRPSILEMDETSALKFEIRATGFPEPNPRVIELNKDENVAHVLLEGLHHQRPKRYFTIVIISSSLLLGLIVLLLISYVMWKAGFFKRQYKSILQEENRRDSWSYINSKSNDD

[8] = superoxide lowering in aged yeast cells, pilot screen, validation compound set (AID 2706;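 active = superoxide response below 65% of plate, a cut near 3 SD across the whole screen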;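 also: yeast exposed to compound for one week at 30 degrees C before staining; 100% = mean of all compound wells on the same plate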); settings: S. cerevisiae aging, superoxide DHE fluorescence; at 10 µM; stronger effect = lower value
[9] = biological target: Beta-adrenergic receptor kinase 1 (Homo sapiens) (UniProt P25098); assay: GRK2 binders displacing RNA aptamer, biochemical, validation, human GRK2, bead flow cytometry (AID 488806;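 active = aptamer binding inhibition above 30%, about 3 SD of noise from non-fluorescent compounds; inactive = inhibition at or below 30%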); settings: bead-bound GRK2, FAM-aptamer displacement, at 10 µM, stronger effect = higher value
Beta-adrenergic receptor kinase 1 (Homo sapiens), sequence (P25098 whole entry, looked up): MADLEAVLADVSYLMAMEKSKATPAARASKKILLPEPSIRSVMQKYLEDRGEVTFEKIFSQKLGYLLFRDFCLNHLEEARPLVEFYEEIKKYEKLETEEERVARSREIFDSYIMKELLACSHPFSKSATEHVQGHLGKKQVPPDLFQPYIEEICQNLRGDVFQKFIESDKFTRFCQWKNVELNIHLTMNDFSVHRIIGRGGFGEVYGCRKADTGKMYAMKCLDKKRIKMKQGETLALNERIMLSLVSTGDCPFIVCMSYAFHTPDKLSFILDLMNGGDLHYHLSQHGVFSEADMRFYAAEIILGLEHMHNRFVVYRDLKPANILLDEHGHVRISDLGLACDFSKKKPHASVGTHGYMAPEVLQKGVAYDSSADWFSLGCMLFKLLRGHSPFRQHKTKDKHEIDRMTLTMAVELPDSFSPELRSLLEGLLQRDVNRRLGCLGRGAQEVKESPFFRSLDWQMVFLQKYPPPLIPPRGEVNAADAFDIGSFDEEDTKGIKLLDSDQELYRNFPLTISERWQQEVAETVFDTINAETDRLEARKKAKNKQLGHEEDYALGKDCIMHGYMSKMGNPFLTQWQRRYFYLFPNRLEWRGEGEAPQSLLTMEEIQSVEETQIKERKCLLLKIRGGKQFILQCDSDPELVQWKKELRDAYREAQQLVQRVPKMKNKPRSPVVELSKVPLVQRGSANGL

[10] = biological target: Beta-2 adrenergic receptor (Homo sapiens) (UniProt P07550); assay: beta2AR agonists driving receptor internalization, pilot screen, cell-based, FAP fluorogen, flow cytometry, validation set (AID 504459); settings: Am2.2-beta2AR cells, FAP surface receptor flow cytometry; at 10 µM; stronger effect = higher value;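 also: agonist-driven loss of surface beta2AR via internalization measured by FAP dye flow cytometry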
Beta-2 adrenergic receptor (Homo sapiens), sequence (P07550 whole entry, looked up): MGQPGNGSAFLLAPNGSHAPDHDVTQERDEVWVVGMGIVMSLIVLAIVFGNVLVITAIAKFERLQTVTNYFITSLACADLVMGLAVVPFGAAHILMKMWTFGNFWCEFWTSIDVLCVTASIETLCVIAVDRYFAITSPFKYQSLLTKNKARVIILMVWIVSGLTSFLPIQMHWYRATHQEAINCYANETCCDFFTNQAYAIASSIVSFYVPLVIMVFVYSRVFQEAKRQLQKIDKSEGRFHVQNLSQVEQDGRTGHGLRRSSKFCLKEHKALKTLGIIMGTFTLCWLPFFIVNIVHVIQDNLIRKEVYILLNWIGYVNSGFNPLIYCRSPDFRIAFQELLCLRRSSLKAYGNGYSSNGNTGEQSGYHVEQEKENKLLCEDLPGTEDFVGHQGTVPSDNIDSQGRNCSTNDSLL

[11] = biological target: AP-2 complex subunit beta (Homo sapiens) (UniProt P63010); assay: inhibitors of arrestin peptide binding to AP2, pilot screen, biochemical, validation set, GST-AP2 beads, flow cytometry (AID 504541;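 active = inhibition above 54%, about 3 SD of non-fluorescent compounds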;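 also: AP2 carries R879A mutation and is captured from E. coli lysate; bead-bound FITC arrestin peptide fluorescence measuring arrestin peptide binding to AP2; 0% = DMSO wells and 100% = excess unlabeled arrestin peptide control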); settings: FITC arrestin peptide, at 10 µM, stronger effect = higher value, AP2 beta2 appendage fragment, R879A mutant
AP-2 complex subunit beta (Homo sapiens), sequence (P63010 whole entry, looked up, the tested form may be a part, one chain of several): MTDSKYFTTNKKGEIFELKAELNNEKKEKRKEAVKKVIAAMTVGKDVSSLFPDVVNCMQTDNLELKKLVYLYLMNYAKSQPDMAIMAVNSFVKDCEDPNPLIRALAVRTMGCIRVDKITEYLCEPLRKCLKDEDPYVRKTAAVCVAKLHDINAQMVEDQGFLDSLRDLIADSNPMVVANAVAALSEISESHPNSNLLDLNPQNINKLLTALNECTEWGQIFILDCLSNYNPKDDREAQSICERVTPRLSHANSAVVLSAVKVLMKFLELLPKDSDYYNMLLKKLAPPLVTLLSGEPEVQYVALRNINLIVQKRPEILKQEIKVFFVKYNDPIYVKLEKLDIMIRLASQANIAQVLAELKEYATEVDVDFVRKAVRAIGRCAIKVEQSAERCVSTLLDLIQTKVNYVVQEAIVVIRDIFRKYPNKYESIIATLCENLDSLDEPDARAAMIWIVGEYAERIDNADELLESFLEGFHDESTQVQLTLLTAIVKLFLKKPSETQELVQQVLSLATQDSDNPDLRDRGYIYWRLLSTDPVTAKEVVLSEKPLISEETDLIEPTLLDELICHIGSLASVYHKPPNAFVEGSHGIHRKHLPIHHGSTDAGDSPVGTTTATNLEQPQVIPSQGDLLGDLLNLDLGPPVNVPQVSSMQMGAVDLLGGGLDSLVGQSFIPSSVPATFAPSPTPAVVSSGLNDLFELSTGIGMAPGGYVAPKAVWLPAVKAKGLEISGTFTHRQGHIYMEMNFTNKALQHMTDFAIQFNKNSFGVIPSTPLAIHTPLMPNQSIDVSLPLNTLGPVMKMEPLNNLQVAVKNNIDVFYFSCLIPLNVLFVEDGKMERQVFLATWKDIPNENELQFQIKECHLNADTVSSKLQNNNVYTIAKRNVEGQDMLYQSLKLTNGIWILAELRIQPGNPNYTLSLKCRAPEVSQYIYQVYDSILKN

[12] = yeast V-ATPase proton transport modulators, S. cerevisiae, pHLuorin, HTS validation (AID 504600; in the data active = response above about 15%;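 also: plate controls were DMSO for no effect and reference compound for full effect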); settings: S. cerevisiae pHLuorin cytosolic pH, at 10 µM, stronger effect = higher value
[13] = tested on: anti-desmoglein-3 scFv antibody binding to human DSG3; assay: inhibitors of anti-DSG3 scFv binding to DSG3, pilot screen, biochemical, validation compound set, bead-based, flow cytometry (AID 588368;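 active = binding below the plate cutoff, the plate median minus 3 SD, with a reading above zero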;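 also: signal is the median channel fluorescence of bead-bound GFP antibody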); settings: Protein G beads, DSG3-Fc, scFv-GFP binding, at 10 µM, stronger effect = lower value
[14] = inhibitors of fungal efflux pumps CDR1, CDR2, MDR1, pilot screen, validation compound set, multiplex, phenotypic (AID 588506;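 active = efflux inhibition above 0.42, the validation set average plus 4 SD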;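 also: Nile Red retained in cells so higher fluorescence means more efflux inhibition; 0 = negative control wells and 1 = enniatin B 25 µM full block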); settings: S. cerevisiae pump-expressing triplex, Nile Red efflux flow cytometry; at 10 µM; stronger effect = higher value; the pumps come from Candida albicans
[15] = biological target: ATP-binding cassette sub-family B member 6 (Homo sapiens) (UniProt Q9NP58); assay: ABCB6 transporter inhibitors, pilot screen, K562-ABCB6 cells, flow cytometry, validation set (AID 588550;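 active = inhibition above the screen-wide mean plus 3 SD, about 51%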;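 also: 0% = DMSO wells and 100% = benzethonium chloride 70 µM positive control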); settings: K562-ABCB6 porphyrin accumulation, 1 h, at 10 µM, stronger effect = higher value
ATP-binding cassette sub-family B member 6 (Homo sapiens), sequence (Q9NP58 whole entry, looked up): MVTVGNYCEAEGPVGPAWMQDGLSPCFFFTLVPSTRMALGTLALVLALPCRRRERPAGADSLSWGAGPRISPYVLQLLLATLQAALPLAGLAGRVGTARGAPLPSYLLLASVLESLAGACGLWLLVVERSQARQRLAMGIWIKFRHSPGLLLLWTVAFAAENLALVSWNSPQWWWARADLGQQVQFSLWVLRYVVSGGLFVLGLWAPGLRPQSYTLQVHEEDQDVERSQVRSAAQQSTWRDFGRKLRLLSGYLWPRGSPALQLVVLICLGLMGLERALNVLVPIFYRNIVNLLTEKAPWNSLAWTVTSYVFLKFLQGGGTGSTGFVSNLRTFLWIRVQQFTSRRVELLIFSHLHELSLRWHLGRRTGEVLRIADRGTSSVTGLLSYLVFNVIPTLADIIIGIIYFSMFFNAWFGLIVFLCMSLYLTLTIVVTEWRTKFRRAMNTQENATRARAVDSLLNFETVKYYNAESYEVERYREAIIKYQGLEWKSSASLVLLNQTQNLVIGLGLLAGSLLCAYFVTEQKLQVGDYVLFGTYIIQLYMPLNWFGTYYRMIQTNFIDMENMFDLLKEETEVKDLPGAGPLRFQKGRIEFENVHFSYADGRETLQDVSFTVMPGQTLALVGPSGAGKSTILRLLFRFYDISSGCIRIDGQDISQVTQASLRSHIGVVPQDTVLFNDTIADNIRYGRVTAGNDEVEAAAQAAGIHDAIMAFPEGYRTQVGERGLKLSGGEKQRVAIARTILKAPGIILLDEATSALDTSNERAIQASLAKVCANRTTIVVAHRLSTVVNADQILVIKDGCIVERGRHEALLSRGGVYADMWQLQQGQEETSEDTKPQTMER

[16] = promoters of myeloid differentiation in arrested cells, primary screen, cell-based, GFP/MAC1 double positive, flow cytometry, validation set (AID 588685;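 active = differentiation response of at least 50%, scaled between solvent and reference control, from cells with both markers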;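 also: compound exposure lasts four days before antibody staining and flow analysis; 0% = DMSO wells and 100% = 5 µM fulvestrant positive control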); settings: ER-HoxA9 marrow cells, stronger effect = higher value, normalized: vehicle 0, fulvestrant 100

Cc1ccc(Nc2ncccc2C(=O)O)cc1C
64.4%: double positive events [6]
inactive: percent of DMSO control GFP [1] 90.6% | GFP response vs DMSO [2] 123% | percent response of DMSO control [3] 103% | GFP response vs DMSO [4] 80.3% | GFP response, % of DMSO [5] 94.7% | vesicle binding response [6] 264% | inhibition [7] 8.4% | superoxide response (% of plate) [8] 114% | aptamer binding inhibition [9] 2% | response [10] 0.08% | inhibition [11] -7.34% | response [12] -0.86% | binding (% of control) [13] 105% | efflux inhibition (fraction of control) [14] -0.31 | inhibition [15] 15% | differentiation response [16] 6.55%

O=C(NCCNc1ccc(Cl)cc1[N+](=O)[O-])c1cccnc1
57.5%: double positive events [6]
inactive: percent of DMSO control GFP [1] 100% | GFP response vs DMSO [2] 102% | percent response of DMSO control [3] 102% | GFP response vs DMSO [4] 106% | GFP response, % of DMSO [5] 98.9% | vesicle binding response [6] 13.3% | inhibition [7] 5.41% | superoxide response (% of plate) [8] 102% | aptamer binding inhibition [9] -6% | response [10] -6.88% | inhibition [11] 20% | response [12] 0.22% | binding (% of control) [13] 100% | efflux inhibition (fraction of control) [14] -0.22 | inhibition [15] 4% | differentiation response [16] 8.02%

CC(=O)NC1C(OCc2ccccc2)OC(COC(C)=O)C(OC(C)=O)C1OC(C)=O (stereo not given)
inactive: percent of DMSO control GFP [1] 104% | GFP response vs DMSO [2] 104% | percent response of DMSO control [3] 106% | GFP response vs DMSO [4] 91.5% | GFP response, % of DMSO [5] 96% | vesicle binding response [6] 183% | inhibition [7] -44% | superoxide response (% of plate) [8] 105% | aptamer binding inhibition [9] 2% | response [10] 1.83% | inhibition [11] -2% | response [12] -3.81% | binding (% of control) [13] 104% | efflux inhibition (fraction of control) [14] 0.12 | inhibition [15] 2% | differentiation response [16] -6.03%
65.2%: double positive events [6]

Cc1ccc(C(=O)COC(=O)c2cccc(N3C(=O)c4c(C)nc5ccccc5c4C3=O)c2)cc1C
61.9%: double positive events [6]
inactive: percent of DMSO control GFP [1] 99.5% | GFP response vs DMSO [2] 102% | percent response of DMSO control [3] 97% | GFP response vs DMSO [4] 110% | GFP response, % of DMSO [5] 113% | vesicle binding response [6] 170% | inhibition [7] -8.78% | superoxide response (% of plate) [8] 107% | aptamer binding inhibition [9] 1% | response [10] -22.6% | inhibition [11] -6.3% | response [12] -3.74% | binding (% of control) [13] 98.8% | efflux inhibition (fraction of control) [14] 0.25 | inhibition [15] 2% | differentiation response [16] -13.9%

Cc1ccccc1N1C(N)=NC(N)=NC1(C)C
inactive: percent of DMSO control GFP [1] 102% | GFP response vs DMSO [2] 103% | percent response of DMSO control [3] 108% | GFP response vs DMSO [4] 94.8% | GFP response, % of DMSO [5] 104% | vesicle binding response [6] 135% | inhibition [7] -9.13% | superoxide response (% of plate) [8] 96.3% | aptamer binding inhibition [9] 0% | response [10] 7.98% | inhibition [11] -7.13% | response [12] 1.38% | binding (% of control) [13] 104% | efflux inhibition (fraction of control) [14] -0.28 | inhibition [15] 20% | differentiation response [16] -19.2%
63%: double positive events [6]

CCC(C)NCCOc1ccc(C(C)(C)c2ccccc2)cc1 (stereo not given)
61.9%: double positive events [6]
inactive: percent of DMSO control GFP [1] 107% | GFP response vs DMSO [2] 99.3% | percent response of DMSO control [3] 104% | GFP response vs DMSO [4] 94% | GFP response, % of DMSO [5] 103% | vesicle binding response [6] 181% | inhibition [7] -5.64% | superoxide response (% of plate) [8] 97.5% | aptamer binding inhibition [9] -5% | response [10] 17.1% | inhibition [11] -12.2% | response [12] -2.14% | binding (% of control) [13] 106% | efflux inhibition (fraction of control) [14] -0.01 | inhibition [15] -5% | differentiation response [16] 9.04%

CCC(C)NCCOc1ccccc1C (stereo not given)
61.2%: double positive events [6]
inactive: percent of DMSO control GFP [1] 104% | GFP response vs DMSO [2] 101% | percent response of DMSO control [3] 105% | GFP response vs DMSO [4] 97% | GFP response, % of DMSO [5] 108% | vesicle binding response [6] 115% | inhibition [7] 5.61% | superoxide response (% of plate) [8] 104% | aptamer binding inhibition [9] -4% | response [10] -6.41% | inhibition [11] 29% | response [12] -2.79% | binding (% of control) [13] 96.8% | efflux inhibition (fraction of control) [14] -0.61 | inhibition [15] 12% | differentiation response [16] -16.3%

Cc1ccccc1C(=O)NCC(=O)O
61.4%: double positive events [6]
inactive: percent of DMSO control GFP [1] 103% | GFP response vs DMSO [2] 107% | percent response of DMSO control [3] 103% | GFP response vs DMSO [4] 93.7% | GFP response, % of DMSO [5] 105% | vesicle binding response [6] 130% | inhibition [7] 0.25% | superoxide response (% of plate) [8] 102% | aptamer binding inhibition [9] 5% | response [10] 2.69% | inhibition [11] -5.73% | binding (% of control) [13] 103% | efflux inhibition (fraction of control) [14] 0.31 | inhibition [15] -7% | differentiation response [16] -13.3%
active: response [12] 109%

CCCCC(=O)O[C@H]1CC[C@H]2[C@@H]3CCc4cc(O)ccc4[C@H]3CC[C@]12C
active: response [10] 52.1%
inactive: percent of DMSO control GFP [1] 100% | GFP response vs DMSO [2] 105% | percent response of DMSO control [3] 109% | GFP response vs DMSO [4] 125% | GFP response, % of DMSO [5] 116% | vesicle binding response [6] 210% | inhibition [7] 29.5% | superoxide response (% of plate) [8] 93.8% | aptamer binding inhibition [9] -4% | inhibition [11] 30.7% | response [12] -0.48% | binding (% of control) [13] 106% | efflux inhibition (fraction of control) [14] -0.17 | inhibition [15] -1% | differentiation response [16] -6.96%
62.5%: double positive events [6]

CC(=O)NC(CC(C)C)C(=O)NC(Cc1ccccc1)C(N)=O (stereo not drawn) (Ac-Leu-Phe-NH2; configuration not given here)
inactive: percent of DMSO control GFP [1] 101% | GFP response vs DMSO [2] 107% | percent response of DMSO control [3] 98.6% | GFP response vs DMSO [4] 111% | GFP response, % of DMSO [5] 103% | vesicle binding response [6] 128% | inhibition [7] 20.4% | superoxide response (% of plate) [8] 91.8% | aptamer binding inhibition [9] 2% | response [10] 4.73% | inhibition [11] -15.5% | response [12] -1.63% | binding (% of control) [13] 103% | efflux inhibition (fraction of control) [14] -0.13 | inhibition [15] 13% | differentiation response [16] -4.57%
60.5%: double positive events [6]
